Values joined by “and” are separate entries in the source; they are usually repeats but may differ in a detail not shown here. Equal values may be shown once. Among all 370,000 compounds or so, about 2,300 (0.62%) were called active. The sample holds actives, similar compounds and a random draw of the others, so the mix is not that of the screen.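 How the source made its calls: active means inhibition above a per-campaign cutoff equal to the mean of compounds falling between control-based bounds plus 3 SD (cut at about 20% in these data); inactive means the rest.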 Where a structure was tested more than once in an assay, its records may differ in their call.

Chain of Disintegrin and metalloproteinase domain-containing protein 10 (Homo sapiens) (O14672 214-748 limits assumed): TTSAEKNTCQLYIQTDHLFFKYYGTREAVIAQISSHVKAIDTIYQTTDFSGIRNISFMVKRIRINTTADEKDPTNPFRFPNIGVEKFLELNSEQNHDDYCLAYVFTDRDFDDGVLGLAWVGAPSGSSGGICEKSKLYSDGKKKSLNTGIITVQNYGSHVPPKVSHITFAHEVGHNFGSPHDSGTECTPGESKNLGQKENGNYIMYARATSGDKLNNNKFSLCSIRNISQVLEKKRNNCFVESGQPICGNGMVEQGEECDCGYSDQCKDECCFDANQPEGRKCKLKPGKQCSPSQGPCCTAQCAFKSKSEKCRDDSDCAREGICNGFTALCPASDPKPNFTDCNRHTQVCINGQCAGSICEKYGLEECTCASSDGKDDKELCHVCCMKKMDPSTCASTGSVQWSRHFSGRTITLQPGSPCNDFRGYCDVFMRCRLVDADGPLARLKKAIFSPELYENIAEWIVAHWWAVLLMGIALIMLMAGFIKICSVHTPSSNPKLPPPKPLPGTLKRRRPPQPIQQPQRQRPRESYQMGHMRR

This experiment addresses Disintegrin and metalloproteinase domain-containing protein 10 (Homo sapiens) (UniProt O14672). As to the kind of experiment: human ADAM10 inhibitors, primary screen, biochemical, QFRET, HTS (AID 720582).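 Further: 0% = DMSO wells while the 100% control is not disclosed.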 The following applies: recombinant ADAM10, EDANS/DABCYL FRET peptide cleavage, 3 h; at 7 µM; stronger effect = higher value.
The inhibition is the change of the read-out against control, counted positive when it falls. With `CCN(C(=O)[C@@H](C1CC1)[C@@H](O)c1ccc2ccccc2c1)c1ccccc1`, the inhibition was 7.43% (inactive).

Turning to `CC(N=Cc1nc(-c2ccccc2)oc1O)c1ccccc1` (stereo unspecified), the inhibition was 21% (active).

With `CCCCCc1c(-c2ccc(OC)c(OC)c2)ncn1CCc1ccccc1OC`, the inhibition was 22.3% (active).

With `Cc1cc(C)cc(NS(=O)(=O)c2ccc(Oc3ncc(C(F)(F)F)cc3Cl)cc2)c1`, the inhibition is 24% (active).

In the case of `CC(C)N1CCCCC(NC(=O)c2ccc3ccccc3c2)C1=O` (stereo unspecified), the inhibition is -1.93% (inactive).

`COC(=O)[C@]12C[C@H](CC(=O)N3CCOCC3)C(=O)N(Cc3ccc(Cl)cc3Cl)C1=C[C@H](COCc1ccccc1)O[C@@H]2C`: the inhibition is 0.45% (inactive).

Turning to `Fc1ccc2nc(COCc3nc4ccc(F)cc4[nH]3)[nH]c2c1`, the inhibition was 2.8% (inactive).

Regarding `O=C(COC(=O)CCCSc1nc2ccccc2[nH]1)Nc1ccc(Oc2ccccc2)cc1`, the inhibition is 23.7% (active).

Turning to `Clc1ccc(-n2c(SC/C=C/c3ccccc3)nnc2-c2ccco2)cc1`, the inhibition is 15.1% (inactive).

Turning to `O=C(O)c1cc(S(=O)(=O)N(Cc2ccccc2)c2ccccc2)ccc1Cl`, the inhibition is 2.05% (inactive).

For `Cc1cccc(NC(=O)C[C@H]2CC[C@H]3[C@@H](COc4ccc(NC(=O)Nc5ccccc5)cc4C(=O)N3C)O2)c1`, the inhibition was 5.56% (inactive).

On to `O=C(CSc1nc2c(c(=O)[nH]1)CCCC2)N1CCCCC1`, for which the inhibition is 3.78% (inactive).

On to `N#Cc1cccc(C(=O)NCC2CCN(C(=O)C(=O)c3cc4ccccc4o3)CC2)c1`, for which the inhibition is 1.47% (inactive).

Consider `O=C(COC(=O)COc1ccccc1F)Nc1cccc(S(=O)(=O)N2CCCCC2)c1`, for which the inhibition is -11.9% (inactive).

On to `COc1ccc(C(=O)COC(=O)c2c(C)noc2C)cc1Cl`, for which the inhibition is 3.87% (inactive).

For the compound `CCOC(=O)[C@]12CCCCC/C=C\1N(Cc1ccc(OC)cc1)C(=O)[C@H]2CC(=O)N1CCOCC1`, the inhibition was 3.26% (inactive).

Regarding `Cc1cc(C)n2ncc(C(=O)Nc3ccc4c(c3)OCCO4)c2n1`, the inhibition is -3.85% (inactive).

Turning to `Cc1cnc(C(=O)OCc2c(C)cc(C(C)(C)C)cc2C)cn1`, the inhibition is 21.7% (active).

`CCOc1ccc(N2C(=O)CC(N(CCc3ccc(OC)c(OC)c3)C(=S)Nc3ccccc3)C2=O)cc1` (stereo unspecified): the inhibition was 23.9% (active) and 6.83% (inactive).

Take `COc1ccc(C2CC(c3ccccc3)=NN2C(=O)COC(=O)COc2ccccc2)cc1` (stereo unspecified): the inhibition was 20.3% (active).

As to `C=CCN1C(C(=O)OC)CN(Cc2cn(Cc3ccccc3)nn2)CCS1(=O)=O` (stereo unspecified), the inhibition is 2.91% (inactive).

For the compound `CC(=O)N1CCCN(C2=Nc3ccccc3Sc3ccccc32)CC1`, the inhibition is 1.32% (inactive).

In the case of `CC12C(=O)N(c3ccccc3)C(=O)C1C(c1ccccc1)N1CCCN12` (stereo unspecified), the inhibition is -2% (inactive).

With `CCOc1cc(NC(=O)CCl)c(OCC)cc1NC(C)=O`, the inhibition was -2.95% (inactive).

On to `CC(NC(=O)COc1ccccc1)C(=O)NC1=NCCS1` (stereo unspecified), for which the inhibition was -1.01% (inactive).

Consider `Cn1c(Nc2ccccc2)cc(=O)n(C)c1=O`, for which the inhibition was 7.08% (inactive).

`Cc1cc(C(=O)NNC(=S)NC(C)c2ccccc2)cs1` (stereo unspecified): the inhibition is 9.44% (inactive).

As to `CC(c1c[nH]c2ccccc12)c1c(-c2ccccc2)n(C)c2ccccc12` (stereo unspecified), the inhibition was -17.9% (inactive).

With `O=C(c1cccc(C(F)(F)F)c1)N1CC[C@H]2[C@H](CCCN2Cc2cc(F)cc(F)c2)C1`, the inhibition was -2.92% (inactive).

On to `NS(=O)(=O)c1ccc(NC(=O)COC(=O)C2(c3ccc(F)cc3)CCCC2)cc1`, for which the inhibition is 13% (inactive).

As to `Cc1ccc(-n2c(SCC(=O)Nc3ccc(S(=O)(=O)Nc4nccs4)cc3)nnc2-c2ccncc2)cc1`, the inhibition was -1.24% (inactive).

`CCOC(=O)Cn1c(SC)nc2sc3c(c2c1=O)CC(C)(C)OC3`: the inhibition was -52.7% (inactive).

In the case of `CCOC(=O)[C@@]12CCC3=C1N(CCC3)C(=O)[C@H](CC(=O)N1CCN(C(=O)c3ccco3)CC1)C2`, the inhibition is 0.02% (inactive).

Turning to `Cc1ccc(NC(=O)Nc2cc(C)nn2-c2ccccc2)cc1`, the inhibition is -2.62% (inactive).

Turning to `CSc1nccc(NC(=O)c2ccc(C(C)(C)C)cc2)n1`, the inhibition was 10.6% (inactive).

As to `C=CCN1C(=O)[C@H](CC(=O)NCCCN2CCCC2=O)[C@@]2(C(=O)OCC)CCCC=C12`, the inhibition was -5.84% (inactive).

Take `C#CCN(C[C@H]1[C@H](OC(=O)NC2CCCC2)[C@H](OC(=O)NC2CCCC2)C[C@H]2C(=O)N(c3ccccc3)C(=O)[C@@H]12)S(=O)(=O)c1ccc(C)cc1`: the inhibition was 29.4% (active).

In the case of `O=S1(=O)c2c(cccc2N2CCSCC2)Oc2ccccc2CN1Cc1cn(Cc2ccc(F)cc2)nn1`, the inhibition is -1.57% (inactive).

Consider `CCCC(=O)Nc1cccc(NC(=S)NC(=O)C(C)Oc2ccc(Cl)cc2Cl)c1` (stereo unspecified), for which the inhibition is 6.41% (inactive).

In the case of `COc1ccc(NS(=O)(=O)c2ccc(N3CCOCC3)c(NC(=O)c3ccccc3Br)c2)cc1`, the inhibition was 6.43% (inactive).

With `N/C(Cc1ccc([N+](=O)[O-])cc1)=N\OC(=O)C1CCCCC1`, the inhibition is -1.46% (inactive).

Consider `COC(=O)[C@]12C[C@H](CC(=O)NCCc3ccccc3OC)C(=O)N(Cc3ccco3)C1=C[C@H](C(C)C)O[C@@H]2C1CC1`, for which the inhibition is -2.42% (inactive).

Regarding `O=S1(=O)c2ccc(Br)cc2OC[C@H](Cc2ccccc2)N1Cc1cn(Cc2ccccc2)nn1`, the inhibition is -9.49% (inactive).

Regarding `O=C(CSc1nc2ccccc2s1)N=Nc1c(O)[nH]c2ccccc12`, the inhibition was 7.8% (inactive).

Consider `CCC1(C)Cc2c(sc3nnn(CC(=O)Nc4ccc(Cl)cc4)c(=O)c23)CO1` (stereo unspecified), for which the inhibition was 20.1% (active).

With `COc1ccc(C(=O)OCCN(C)C2CN(Cc3cn(Cc4cccc(C)c4)nn3)S(=O)(=O)C2)cc1OC` (stereo unspecified), the inhibition is 2.95% (inactive).

Take `CC(C)C(=O)Nc1cccc(NC(=S)NC(=O)C(c2ccccc2)c2ccccc2)c1`: the inhibition is 21.2% (active).

With `COC(=O)[C@@]12CCCCC=C1N(CCc1ccc(Cl)cc1)C(=O)[C@H]2CC(=O)NCc1ccc(OC)c(OC)c1`, the inhibition is 5.19% (inactive).

Turning to `CCCn1nnnc1NCc1ccc(OC)cc1`, the inhibition is 0.98% (inactive).

On to `CN(C)c1ccc(NC(=S)N(CCc2ccccc2)C2CC(=O)N(c3c(Cl)cccc3Cl)C2=O)cc1` (stereo unspecified), for which the inhibition was 11.2% (inactive).

For `CCOc1ccc(-n2c(SCC(=O)Nc3cc(C)c(NC(=O)c4ccccc4)cc3OC)nnc2-c2cccc(Cl)c2)cc1`, the inhibition was 8.65% (inactive).
